Read-out in assay [1]: Tumor necrosis factor receptor 1 (TNFRSF1A), TNFRSF1A (gene 7132)
The assay is described as follows: LTEA_HepaRG_TNFRSF1A: Life Technologies and Expression Analysis (LTEA) Assay for Tumor necrosis factor receptor 1 (TNFRSF1A) using HepaRG (AID 2283535). The note with it: mRNA level, 48 h; actives raise or lower the signal. In short, it runs like this:
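Differentiated HepaRG cells in serum-free induction medium, exposed 48 h in duplicate to 8 half-log concentrations up to 100 uM in 0.5% DMSO. TNFRSF1A mRNA by Fluidigm TaqMan qRT-PCR, normalized to ACTB, GAPDH, POLR2A; bidirectional fit.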

Read-out in assay [2]: Thyroid Hormone Responsive (THRSP), THRSP (gene 7069)
As to the kind of experiment: LTEA_HepaRG_THRSP: Life Technologies and Expression Analysis (LTEA) Assay for Thyroid Hormone Responsive (THRSP) using HepaRG (AID 2283536). To be noted: mRNA level, 48 h; actives raise or lower the signal. In short, it runs like this: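 Differentiated HepaRG cells treated 48 h in serum-free induction medium with 8 half-log concentrations up to 100 uM (0.5% DMSO), duplicates. THRSP mRNA by TaqMan qRT-PCR normalised to ACTB, GAPDH, POLR2A; bidirectional fit versus DMSO.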

Read-out in assay [3]: Cellular tumor antigen p53 (Homo sapiens) (UniProt P04637)
As to the kind of experiment: LTEA_HepaRG_TP53: Life Technologies and Expression Analysis (LTEA) Assay for Tumor Protein P53 (TP53) using HepaRG (AID 2283537). The note with it: mRNA level, 48 h; actives raise or lower the signal. In short, it runs like this: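 Read-out is TP53 transcript level by microfluidic qRT-PCR, normalised to three housekeeping genes and fitted bidirectionally against DMSO. Human HepaRG cells received compounds for 48 h, highest concentration 100 uM.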

Read-out in assay [4]: UDP glucuronosyltransferase (UGT1A1), UGT1A1 (gene 54658)
As to the kind of experiment: LTEA_HepaRG_UGT1A1: Life Technologies and Expression Analysis (LTEA) Assay for UDP glucuronosyltransferase (UGT1A1) using HepaRG (AID 2283538). The note with it: mRNA level, 48 h; actives raise or lower the signal. The method, boiled down:
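Human liver HepaRG cultures receive test chemical for 48 h, up to 100 uM in 0.5% DMSO, with phenobarbital induction controls. UGT1A1 mRNA is measured by qRT-PCR and normalized to ACTB, GAPDH and POLR2A.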

Read-out in assay [5]: X-box binding protein 1 (XBP1), XBP1 (gene 7494)
The assay is described as follows: LTEA_HepaRG_XBP1: Life Technologies and Expression Analysis (LTEA) Assay for X-box binding protein 1 (XBP1) using HepaRG (AID 2283540). To be noted: mRNA level, 48 h; actives raise or lower the signal. In short, it runs like this:
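Differentiated human HepaRG cells in serum-free induction medium exposed 48 h in duplicate to eight half-log concentrations up to 100 uM in 0.5% DMSO. XBP1 mRNA measured by Fluidigm TaqMan qRT-PCR, normalized to ACTB, GAPDH, POLR2A; bidirectional fitting against DMSO.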

A short description of assay [6]: LTEA_HepaRG_LDH_cytotoxicity: Cytotoxicity Assessment in the Life Technologies and Expression Analysis (LTEA) Assay (AID 2283563; active = hit-call score of the fitted dose curve at least 0.9, where 1 is the maximum;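 as to AC50: LDH activity released into spent culture medium as a marker of cell death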). The method, boiled down:
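Differentiated HepaRG cells in serum-free induction medium, exposed 48 h in duplicate to 8 half-log concentrations up to 100 uM in 0.5% DMSO. Cytotoxicity from LDH measured in spent medium, fit relative to DMSO.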

Assay [7] in a line: ATG_XTT_Cytotoxicity: Cytotoxicity Assessment in the Attagene TRANS-FACTORIAL HepG2 Assay (AID 2283584; active = hit-call score of the fitted dose curve at least 0.9, where 1 is the maximum). In short, it runs like this:
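HepG2 cells transiently transfected with GAL4-UAS multiple reporter units, dosed 24 h; cytotoxicity read by XTT as loss of signal versus DMSO baseline.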

Assay [8] can be described thus: TOX21_p53_BLA_p2_viability: Viability Assessment in the Tox21 HCT-116 p53 Agonism Beta-lactamase Assay, Phase 2 (AID 2283591; active = hit-call score of the fitted dose curve at least 0.9, where 1 is the maximum;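 also: compound exposure lasted 16 h at 37 °C; actives lower the ATP signal meaning cytotoxicity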). The method, boiled down:
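HCT116 p53-bla cells, 4000/well, dosed after 5 h plating (217-fold dilution of DMSO stocks) and incubated 16 h at 37C. Viability taken as cellular ATP by CellTiter-Glo luminescence after 30 min RT; signal loss marks cytotoxicity.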

In assay [9] the target is Cellular tumor antigen p53 (Homo sapiens) (UniProt P04637). As to the kind of experiment: TOX21_p53_BLA_p2_ratio: Tox21 HCT-116 p53 Agonism Beta-lactamase Assay, Ratio, Phase 2 (AID 2283592; active = hit-call score of the fitted dose curve at least 0.9, where 1 is the maximum). The method, boiled down: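 HCT-116 cells with p53-responsive beta-lactamase reporter, 4000 cells/well, preincubated 5 h, then compound in DMSO (217-fold dilution) for 16 h at 37C. CCF4-AM substrate 2 h at room temperature; 460/530 nm emission ratio fitted upward versus DMSO.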

Results filed as inconclusive are left out. Where a structure was tested more than once in an assay, its records may differ in their call. Activity calls are given as the source filed them. The calls were made as follows, unless noted: active = hit-call score of the fitted dose curve at least 0.9, where 1 is the maximum; inactive = score below 0.9.

Chain of Cellular tumor antigen p53 (Homo sapiens) (P04637 whole entry, looked up): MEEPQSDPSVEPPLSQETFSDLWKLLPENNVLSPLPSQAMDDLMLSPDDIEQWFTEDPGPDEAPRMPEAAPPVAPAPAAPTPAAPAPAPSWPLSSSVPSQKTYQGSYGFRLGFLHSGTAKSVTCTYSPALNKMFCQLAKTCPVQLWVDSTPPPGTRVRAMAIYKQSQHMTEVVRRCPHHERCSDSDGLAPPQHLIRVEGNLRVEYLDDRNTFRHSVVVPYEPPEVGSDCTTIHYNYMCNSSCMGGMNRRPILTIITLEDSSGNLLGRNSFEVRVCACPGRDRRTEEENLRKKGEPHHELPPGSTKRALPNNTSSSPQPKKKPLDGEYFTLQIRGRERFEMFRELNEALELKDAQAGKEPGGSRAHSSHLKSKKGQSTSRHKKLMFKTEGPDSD

On to `COP(=S)(OC)Oc1nc(Cl)c(Cl)cc1Cl`, for which the outcome in [1], in assay [2], in [3], in assay [4], in assay [5] and in assay [6] was inactive. The outcome in assay [7], in assay [8] and in assay [9] was inactive.
For the compound `COc1ccc(C(c2ccc(OC)cc2)C(Cl)(Cl)Cl)cc1`, the compound was called inactive in [1], in [5], in assay [7], in assay [8] and in [9]. Further, the AC50 – broadly, the midpoint of the concentration-response curve, whichever way the signal moves – in assay [2] was 81.7 µM (active); in assay [3] it was 66.7 µM (active); in assay [4], 12 µM (active); in [6], 83.4 µM (active).
On to `N#CC(CCc1ccc(Cl)cc1)(Cn1cncn1)c1ccccc1` (stereo not drawn), for which the compound was called inactive in assay [1] and in assay [9]. Further, the AC50 is 90.7 µM (active) in assay [2]; 75.5 µM (active) in assay [3]; 74.9 µM (active) in assay [4]; 80.3 µM (active) in assay [5]; 37.5 µM (active) in assay [6]; 56 µM (active) in assay [8].
Regarding `Oc1ccccc1-c1ccccc1`, the compound was called inactive in assay [1], in [2], in assay [3], in [4], in assay [5] and in assay [6]. Besides, the outcome in assay [7], in assay [8] and in assay [9] was inactive.
Turning to `O=C(O)c1nc(Cl)ccc1Cl`, the compound was classed as inactive in assay [1], in [2], in assay [3], in assay [4], in assay [5] and in assay [6]. Further, the call in assay [8] and in assay [9] was inactive.
Turning to `CC(C)C1(C)N=C(c2nc3ccccc3cc2C(=O)O)NC1=O` (stereo not drawn), the outcome in [1], in assay [2], in [3], in assay [4], in assay [5] and in assay [8] was inactive. Also, the outcome in [9] was inactive.
For `CN(C)C(=S)SSC(=S)N(C)C`, the call in [1], in assay [2], in [3], in assay [4], in assay [5] and in [6] was inactive. For the same compound, the compound was called inactive in assay [8] and in [9]. Moreover, in assay [9], the AC50 is 33 µM (active).
Regarding `CCc1nn(C)c(C(=O)NCc2ccc(C(C)(C)C)cc2)c1Cl`, the concentration at half-maximal activity (AC50) in assay [1] is 27.4 µM (active); in [2], 1.06 µM (active); in [3], 12.1 µM (active); in assay [4], 27.8 µM (active); in [5] it was 13.6 µM (active); in assay [6], 27.3 µM (active). Also, the AC50 in assay [8] is 46.1 µM (active); in [9], 0.0232 µM (active).
Take `COC(=O)N(OC)c1ccccc1COc1ccn(-c2ccc(Cl)cc2)n1`: the AC50 in assay [1] is 77.1 µM (active); in assay [2], 7.22 µM (active); in assay [3], 78.5 µM (active); in [4], 82.4 µM (active); in assay [6], 71.5 µM (active); in [9], 1.09 µM (active). Moreover, the compound was classed as inactive in [5], in assay [7] and in [8].
Consider `C=CCC1=C(C)[C@@H](OC(=O)[C@@H]2[C@@H](C=C(C)C)C2(C)C)CC1=O`, for which the result in assay [1], in [2], in [3], in assay [4], in assay [5] and in [8] was inactive. Also, the result in assay [9] was inactive.
As to `CCNc1nc(Cl)nc(NCC)n1`, the outcome in assay [1], in [2], in assay [3], in assay [5], in assay [6] and in [8] was inactive. Also, in assay [9], the result was inactive. Further, in [4], the AC50 was 3.7 µM (active).
On to `CC1COC(Cn2cncn2)(c2ccc(Oc3ccc(Cl)cc3)cc2Cl)O1` (stereo not drawn), for which the AC50 in assay [1] is 72.2 µM (active); in [2], 7.86 µM (active); in assay [3], 11.6 µM (active); in assay [4], 50 µM (active); in assay [6], 58.7 µM (active); in [8] it was 78.7 µM (active). Also, in assay [9], the AC50 was 21.4 µM (active). Moreover, the outcome in assay [5] was inactive.
As for `COc1nc(C)nc(NC(=O)NS(=O)(=O)c2ccccc2Cl)n1`, the compound was called inactive in [8] and in [9].
Turning to `COC(=O)C=C(C)OP(=O)(OC)OC`, the outcome in assay [1], in assay [2], in assay [3], in assay [4], in assay [5] and in assay [6] was inactive. In assay [9], the outcome was inactive.

For the origin of these results see PubChem BioAssay (EPA / NIEHS).
